From PubChem BioAssay
KDM4E inh – blocks human JMJD2E demethylase activity; B2RXH2; JMJD2E catalytic domain, FDH-coupled NADH fluorescence (FDH is formaldehyde dehydrogenase); Potency, µM (top dose mostly 57.1 µM), for inactives: top-dose activity change, negative = inhibition, hits mostly inhibitors; actives 1.6% (n = 230,000); AID 2147; active means well fitted inhibition curve with a large enough effect, not every such curve was filed as active; inconclusive means small, poorly fitted or top-dose-only effect, or another doubt; inactive means no such curve, though single readings can be large or run the other way;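 further: potency means the concentration at half of the fitted maximal effect; 0% = wells with enzyme and -100% = buffer wells without enzyme; nearly all actives have a fitted effect of over 50% in size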
Target sequence (B2RXH2 1-337 limits assumed): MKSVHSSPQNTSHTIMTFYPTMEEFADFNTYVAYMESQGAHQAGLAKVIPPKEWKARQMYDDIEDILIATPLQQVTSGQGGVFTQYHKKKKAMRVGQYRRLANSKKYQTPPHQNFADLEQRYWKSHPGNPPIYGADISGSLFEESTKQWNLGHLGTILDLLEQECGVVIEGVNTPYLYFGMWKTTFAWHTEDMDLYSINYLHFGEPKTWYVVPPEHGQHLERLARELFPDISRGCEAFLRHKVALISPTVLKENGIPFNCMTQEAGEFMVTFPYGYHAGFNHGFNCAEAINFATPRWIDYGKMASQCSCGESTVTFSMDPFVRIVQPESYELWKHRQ
Tau fibril ThT – blocks human tau fibril formation measured by thioflavin T. AID 1460. recombinant tau K18 P301L, heparin-induced fibrillization, ThT fluorescence. P10636. actives 2.1% (n = 270,000). Potency, µM (titrated, usually from 57.4 µM), without a hit: at the top dose activity, negative = inhibition, hits mostly inhibitors; further: potency means the concentration at half of the fitted maximal effect; nearly all actives have a fitted effect of over 55% in size
Target sequence (P10636 561-689 P618L limits assumed): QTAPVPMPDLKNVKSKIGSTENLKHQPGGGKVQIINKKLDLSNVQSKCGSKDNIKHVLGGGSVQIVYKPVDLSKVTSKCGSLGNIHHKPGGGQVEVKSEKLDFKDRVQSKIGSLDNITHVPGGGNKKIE
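In this qHTS, human K18 P301L tau is incubated with compound and heparin for 6 hr at 37 C, and Thioflavin T fluorescence then reports fibril load.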
Sfp inh – inhibitors of Bacillus subtilis Sfp phosphopantetheinyl transferase; Q9F4F7; actives 3.5% (n = 310,000); AID 1490; Potency, µM, for the others: largest response in the series, negative = inhibition, hits mostly inhibitors; Biochemical Sfp PPTase activity, qHTS;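 further: the enzyme is Sfp with the accession as filed and its product quenches rhodamine fluorescence; potency means the concentration at half of the fitted maximal effect; 0% = enzyme reaction without inhibitor and -100% = no enzyme wells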
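Fluorescence-quenching assay: 15 nM Sfp-PPTase preincubated 15 min at room temperature with compound, then 5 uM rhodamine-CoA and 12.5 uM BHQ-2-labelled YbbR peptide added. Fluorescence (ex 525/em 598 nm) read at start and after 30 min; difference gives rate.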
Tau FP inhib – inhibitors of human tau fibril formation; K18 P301L tau heparin fibrillization, Alexa594 FP, 6 h; Potency, µM (titrated, usually from 57.7 µM), without a hit: at the highest dose activity, negative = inhibition, most hits filed as inhibitors; actives 0.39% (n = 280,000); AID 1468; further: potency means the concentration at half of the fitted maximal effect; nearly all actives have a fitted effect of over 55% in size
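Compound effects on tau fibrillization are measured by Alexa 594 fluorescence polarization (ex 555, em 632 nm). K18 P301L tau is used at 15 uM with 0.24 uM labeled tracer, and 20 uM heparin induces aggregation over 6 hr at 37 C.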
Coupling enz – coupling enzyme interference in Giardia aldolase counter-screen; actives 0.67% (n = 290,000); activity change, negative = inhibition, % at 58.2 µM, hits read low; coupling enzyme system counterscreen, AmpLite Red fluorescence; AID 2472; in the data active means activity change below about -30%
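Compounds tested against the coupling enzymes alone at 57.5 uM final; readout was AmpLite Red fluorescence (525/598 nm) after 20 min at RT.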
Tau fluor cs – counter-screen for tau fibril formation inhibitors | tau K18 P301L Alexa594 fluorescence, heparin fibrillization | Potency, µM (top dose mostly 57.7 µM), inactives show at the top dose activity change, negative = decrease | actives 0.93% (n = 280,000) | AID 1463; further: potency means the concentration at half of the fitted maximal effect; nearly all actives have a fitted effect of over 55% in size
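Human tau K18 P301L (15 uM unlabeled, 0.24 uM Alexa 594-labeled) in 100 mM sodium acetate pH 7 with 20 uM heparin, 6 hr at 37 C. ThT 30 uM added, 1 hr ambient; Alexa 594 FP and total fluorescence read at 555/632 nm.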
Sfp inh conf – Sfp phosphopantetheinyl transferase inhibition, confirmation. AID 2701. actives 79% (n = 380). shares compounds with Sfp inh. Sfp PPTase enzymatic assay, qHTS titration. Potency, µM (highest dose often 114 µM), without a hit: at the top dose activity change, negative = inhibition, most hits filed as inhibitors;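 further: potency means the concentration at half of the fitted maximal effect; plate controls were uninhibited Sfp reaction for no effect and no enzyme control for full effect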
Target sequence (Q9F4F7 whole entry, looked up): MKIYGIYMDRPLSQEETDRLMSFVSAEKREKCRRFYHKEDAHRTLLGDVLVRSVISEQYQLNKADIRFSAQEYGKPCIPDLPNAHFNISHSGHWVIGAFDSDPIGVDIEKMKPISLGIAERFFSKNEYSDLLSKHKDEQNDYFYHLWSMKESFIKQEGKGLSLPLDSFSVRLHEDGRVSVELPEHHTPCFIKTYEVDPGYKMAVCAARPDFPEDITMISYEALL
Sfp PPTase gel – Inhibits B. subtilis Sfp phosphopantetheinylation. shares compounds with Sfp inh. actives 20% (n = 210). AID 2707. purified Sfp, gel-based phosphopantetheinylation read-out. Potency, µM, actives largely listed as inhibitors;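 active means potency below 100 µM; inconclusive means dose-dependent response but potency above 100 µM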;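 further: band intensities scaled against SCH202676 control wells before curve fitting; potency is an IC50 for inhibitors of Sfp transfer activity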
Starred values were filed as active, the others as inactive; i = inactive; ? = inconclusive; . = not tested or not shown. In the library only some 5.3% were active in any assay of this set; here they are far more common. Unless noted, the call rests on the fitted dose curve; in most records, active means well fitted curve in the direction sought with a large enough effect; inconclusive means small, poorly fitted or top-dose-only effect, or another doubt; inactive means no such curve, though single readings can be large; an effect the other way counts as inactive or inconclusive. Unless noted, on the % scale 0 is the no-effect control and ±100 the full control effect.

SMILES	KDM4E inh	Tau fibril ThT	Sfp inh	Tau FP inhib	Coupling enz	Tau fluor cs	Sfp inh conf	Sfp PPTase gel
O=C(CC(SCc1ccco1)c1ccc(O)cc1)c1cccs1 (stereo unspecified)	-0.5%	-13.2%	56.2µM*	-9.3%	0.2	?	7.44µM*	i
O=C(O)c1cc(/C=C/C(=O)c2cc(F)ccc2O)c2c(c1)COCO2	-29.6%	.	22.4µM*	3.2%	1.1	-11.5%	46.9µM*	i
COc1ccc2c(c1)CCc1sc(NC(=O)c3ccc(C)cc3)nc1-2	?	?	5.4%	9.6%	.	?	.	.
CCOC(=O)c1c(C)[nH]c(CCC(=O)NCc2cc(Br)ccc2OC)c1C	.	?	.	8.4%	.	?	.	.
O=C(CSc1ccccc1)Nc1nnc(COc2ccc(Cl)cc2)s1	-0.1%	28.2µM*	14.1µM*	?	2.3	?	5.91µM*	.
COc1cccc(NC(=O)CSc2nc3ccccc3c(=O)n2CCCC(=O)NCCCN2CCOCC2)c1	-17.4%	-8.3%	8.8%	-1.8%	2.8	-11.2%	.	.
CCOC(=O)c1cc(-c2ccccc2)sc1NC(=O)c1ccc(OC)cc1	12.5%	-7.9%	14.1µM*	-7.5%	7.3	-0.7%	8.35µM*	.
Cc1noc(C)c1-c1ccc2ncnc(NCc3ccccc3Cl)c2c1	.	.	-6.9%	.	0.5	.	.	.
NC(=O)[C@H]1CCCN1C(=O)[C@H](Cc1cnc[nH]1)NC(=O)[C@@H]1CCC(=O)N1	.	.	-13.9%	.	1.7	.	.	.
Cc1nnc(NC(=O)CSc2nnc(-c3ccco3)n2C(C)C)s1	.	.	4.6%	.	1.6	.	.	.
Cc1nc(-c2cc(-c3nc(-c4ccc(C(C)(C)C)cc4)no3)no2)cs1	-5.0%	?	39.8µM*	-14.7%	-2.6	-19.8%	14.8µM*	i
CC1CCCN(C(=O)c2nn(C)c3c2CSc2ccccc2-3)C1 (stereo unspecified)	.	.	44.7µM*	.	-1.9	.	52.7µM*	.
Cc1cc(C(F)(F)F)nn1Cc1ccc(C(=O)NCc2ccco2)o1	-26.5%	?	0.891µM*	?	-3.6	-17.2%	46.9µM*	.
COC(=O)C1=C(C)NC(C)=C(C(=O)OCC(C)C)C1c1ccccc1[N+](=O)[O-] (stereo unspecified)	.	.	39.8µM*	.	.	.	37.3µM*	.
c1ccc(CNc2nc(-c3ccccc3)nc3ccccc23)cc1	.	.	17.1%	.	0.0	.	.	.
CCC1CCc2c(sc(NC(=O)c3cnccn3)c2C(N)=O)C1 (stereo unspecified)	.	.	10µM*	.	1.6	.	8.35µM*	.
COCC(=O)N1CCC2(CC1)CCN(C(c1ccccc1)c1ccccc1)CC2	.	.	5.1%	.	1.1	.	.	.
O=C(O)CC/C(=C\c1ccc(Cl)c([N+](=O)[O-])c1)c1nc2ccccc2s1	-0.1%	11.5%	-13.6%	9.5%	10.5	10.4%	.	.
CC(=O)/C(N=Nc1ccc(C(=O)O)cc1)=C(\C)O	-2.0%	-11.8%	16.9%	-6.8%	-1.1	-11.2%	.	.
COC(=O)c1cc(C)nc(Sc2ccccc2N)n1	?	28.2µM*	2µM*	?	0.9	?	4.18µM*	.
NC(=O)c1c(NC(=O)c2nc(SCc3ccccc3F)ncc2Cl)sc2c1CCCC2	.	-0.4%	.	1.4%	.	-0.2%	.	.
COc1ccc(Nc2nc(OC)nc(OC)n2)cc1	.	.	-3.3%	.	-0.2	.	.	.
Nc1cccnc1Sc1cccc(Cl)c1	?	8.0%	3.16µM*	-1.4%	3.2	3.9%	18.7µM*	.
CCOC(=O)c1cc(-c2ccco2)nc2c1c(C)nn2CCC#N	?	?	28.2µM*	-5.9%	-1.0	-7.2%	46.9µM*	i
CCOc1ccc2[nH]cc(-c3csc(N)n3)c2c1	.	.	1.2%	.	-7.0	.	.	.
SMILES	KDM4E inh	Tau fibril ThT	Sfp inh	Tau FP inhib	Coupling enz	Tau fluor cs	Sfp inh conf	Sfp PPTase gel
CCCCNC(=O)CC1Nc2cc(C)c(C)cc2NC1=O (stereo unspecified)	.	?	.	-2.2%	.	-3.1%	.	.
Cc1ccccc1CN1C(=O)c2ccccc2Sc2ccc(C(=O)NC3CCCC3)cc21	.	0.4%	.	-12.5%	.	-7.2%	.	.
Oc1ccc(NCc2cccc(OCc3ccc(F)cc3)c2)cc1	-1.7%	22.4µM*	15.8µM*	?	-44.9*	?	52.7µM*	?
COc1ccc(NC(=O)c2cc(Cl)ccc2NC(=O)c2ccco2)c(OC)c1	?	-5.5%	15.8µM*	-1.0%	-2.1	-25.7%	46.9µM*	i
CN(C)S(=O)(=O)c1cc(NC(=O)CN2CCOCC2)ccc1Cl	1.5%	-4.2%	23.8%	4.2%	0.5	2.4%	.	.
OCCn1c(CSc2nnc(-c3ccco3)n2-c2ccccc2)nc2ccc(Cl)cc21	-10.5%	-9.3%	3.98µM*	2.5%	4.9	-6.0%	11.8µM*	i
COc1ccc(-c2noc(CSc3nc4sc(C)c(C)c4c(=O)n3-c3ccccc3)n2)cc1	6.7%	0.0%	3.98µM*	-0.1%	-0.4	-3.2%	4.69µM*	i
CC(=O)C1=C(O)C(=O)N(c2ccc(O)cc2)C1c1ccc(F)cc1 (stereo unspecified)	.	.	1.9%	.	3.4	.	.	.
C/C=C1\COC(C(=O)NCCN2CCOCC2)(C(F)(F)F)C=C1C=C(C)C (stereo unspecified)	.	.	-5.4%	.	-2.6	.	.	.
CCCC(=O)Nc1ccc(-c2csc(NNC(C)=O)n2)cc1	-16.4%	.	5.01µM*	-18.4%	2.4	?	?	?
CCOC(=O)c1c(C)n(O)c2ccc(Cl)cc2c1=O	?	-0.2%	35.5µM*	-4.4%	-26.0	2.7%	74.4µM*	i
COc1ccc2[nH]c(S(=O)Cc3ncc(C)c(OC)c3C)nc2n1 (stereo unspecified)	.	.	44.7µM*	.	.	.	18.7µM*	.
CC(C)(O)C#Cc1ccc(C(=O)N2CCCC(CNS(=O)(=O)c3cccs3)C2)o1 (stereo unspecified)	.	.	39.8µM*	.	.	.	59.1µM*	.
COc1cccc(COCCN2CCN(S(=O)(=O)c3ccccc3)CCC2=O)c1	.	.	10.5%	.	4.2	.	.	.
CC(C)N(CCC(=O)c1ccc2ccccc2c1)Cc1ccccc1	35.5µM*	?	3.98µM*	-12.3%	15.8	-0.6%	14.8µM*	?
COc1ccc(CNC(=O)CSc2cccc3cccnc23)cc1	?	.	-5.3%	0.0%	1.9	11.9%	.	.
